Screening data from PubChem BioAssay.
PLCb3 inh = PLC-beta3 (human) inhibition, primary screen; Purified PLC-beta3, fluorogenic substrate, fluorescence; Q01970; inhibition, % at 12.2 µM; 370,000 compounds, 0.18% hits; in the data active = inhibition above about 11%;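 note: 0% = median of compound wells on plate and 100% = full blocker control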
PLC-gamma1 inh = blocks human PLC-gamma1 enzyme activity | P19174 | purified PLC-gamma1, fluorogenic substrate, fluorescence | inhibition, % at 12.2 µM | 370,000 compounds, 0.84% hits | AID 720700; in the data active = inhibition above about 9.5%
KLK7 zymogen act = activators of human kallikrein-7 zymogen; AID 652039; activation, % at 7 µM; 370,000 compounds, 0.9% hits; purified proKLK7, EDANS-DABCYL substrate fluorescence; 100% is mature enzyme control, 0% vehicle; P49862;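 active = activation above the mean of all tested compounds plus 3 SD, computed per campaign excluding outliers beyond control limits, cut at about 13% in these data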
ADAM10 inh = inhibitors of human ADAM10; O14672; recombinant ADAM10, EDANS/DABCYL FRET peptide cleavage, 3 h; inhibition, % at 7 µM; 370,000 compounds, 0.62% hits;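 active = inhibition above a per-campaign cutoff equal to the mean of compounds falling between control-based bounds plus 3 SD, cut at about 20% in these data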;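 note: 0% = DMSO wells while the 100% control is not disclosed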
ADAM17 inh = inhibits human ADAM17; recombinant ADAM17, EDANS/DABCYL FRET peptide cleavage; inhibition, % at 6.95 µM; 370,000 compounds, 0.83% hits;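 active = inhibition above the mean of compounds lying between control limits plus 3 SD, set per campaign, cut at about 8.5% in these data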;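 note: 0% = DMSO-only wells as the low control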
KLK7 act conf = confirmation of human kallikrein-7 zymogen activators | shares compounds with KLK7 zymogen act | purified proKLK7, EDANS-DABCYL substrate fluorescence; scaled: vehicle 0, mature enzyme 100 | activation, % at 7 µM | 3,200 compounds, 68% hits | AID 686949;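 active = activation, as change over the incubation, above the mean of all tested compounds plus 3 SD, cut at about 13% in these data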
EDANS interfere = fluorescence interference counter-screen for KLK7 activators; activation, % at 7 µM; EDANS-DABCYL substrate fluorescence interference, no enzyme, 4 h; solvent 0%, active enzyme control 100%; shares compounds with KLK7 zymogen act; AID 686952; 3,200 compounds, 80% hits;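 active = activation above the all-compound mean plus 3 SD, ignoring values outside control-based bounds, cut at about 4.8% in these data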;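 note: value is the 4 h activation minus the activation read at time zero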
Numbers without * were called inactive; i = inactive; / = no result shown. An excerpt weighted towards active compounds, which were near 2.9% of everything screened.

SMILES	PLCb3 inh	PLC-gamma1 inh	KLK7 zymogen act	ADAM10 inh	ADAM17 inh	KLK7 act conf	EDANS interfere
CCCCNC(=O)c1sc2nc(C)cc(COC)c2c1-n1cccc1	1	1	0	4	2	/	/
O=c1c2cc(N3CCOCC3)ccc2[nH]c(=S)n1Cc1ccco1	i	i	28*	-85	-27	17*	17*
c1ccn2c(c1)nc1c2nc2ccccn21	i	i	81*	i	i	70*	73*
Cc1cccc(-n2c(O)c(C=Nc3ccccc3O)c3ccccc3c2=O)n1	-86	-50	18*	-64	-26	11	9.4*
O=C(NCCO)c1cccc(-c2cnc3cccnn23)c1	i	i	54*	i	i	38*	37*
COc1ccc(-n2nc3ccc(N)cc3n2)cc1Cl	i	i	53*	-290	-119	75*	75*
CC(C)(C)NC(=O)C[C@H]1C[C@H](C(=O)N2CCCCC2)[C@@]2(C)c3[nH]c4cc(-c5ccco5)ccc4c3CCN2C1=O	i	i	77*	-399	-116	74*	79*
COc1ccccc1OCCNC(=O)c1ccccc1C	1	1	0	1	-3	/	/
CCCCn1c(N)c(N(CCOC)C(=O)COC(=O)c2ccccc2NCCO)c(=O)[nH]c1=O	i	i	36*	i	i	19*	22*
COc1ccc(Oc2coc3c(CN4CCOCC4)c(O)ccc3c2=O)cc1	-353	-330	29*	-280	-83	12	15*
CCNc1ccc2c(Cl)cc(=O)oc2c1	i	i	25*	i	-168	30*	38*
O=C(NCc1ccncc1)C1Cc2c(-c3ccc(Cl)cc3)ccnc2O1 (stereo not given)	-2	8	1	-7	1	/	/
CCCc1c(C(=O)N/N=C/C2CC=CCC2)nnn1-c1nonc1N (stereo not given)	-5	-3	0	-10	-5	/	/
COc1ccc(NC(=O)c2ccc(-c3ccc(OC)cc3)s2)cc1	-8	-5	0	-21	-4	/	/
O=C(O)CCc1ccc(-c2ccccc2)n1CC1CCCO1 (stereo not given)	-122	-112	5	i	-224	/	/
N#Cc1c(N2CCCCC2)nc(N)c2c(N)nc3c(c12)CC(CCl)O3 (stereo not given)	i	i	14*	i	-181	-149	-159
COc1ccc(NC(=S)Nc2ccc3c(c2)c(=O)n(C)n3-c2ccccc2)cc1	i	i	42*	i	-297	36*	48*
CNc1cncc(-c2ccc(OCCCN(C)C)nc2)n1	i	i	51*	i	i	59*	72*
Cc1cccn2c(=O)c3cc(C(=O)NCc4ccccc4)c(=N)n(CCCN4CCOCC4)c3nc12	-312	-204	18*	i	-453	-5	-2
CCCS(=O)(=O)NC(=O)C1(C)CCN(C(=O)Cc2ccc(OC)cc2)C1 (stereo not given)	5	-3	0	-8	-6	/	/
COc1ccc(OC)c(-c2cc(C(=O)Nc3c(C)nn(Cc4ccccc4Cl)c3C)no2)c1	-8	-1	0	0	-3	/	/
CCCNC(=O)N[C@H]1C=C[C@H](CC(=O)OC)O[C@@H]1CO	0	-1	0	-19	-1	/	/
Cc1ccc(S(=O)(=O)N2CCCC2CNC(=O)C(=O)NCc2cccs2)cc1 (stereo not given)	-3	3	0	-2	-5	/	/
CN(C)Cc1c(O)ccc2c3c(c(=O)oc12)CCCCC3	i	i	48*	i	i	57*	78*
